Molecules are shown by their SMILES. “And” between values parts separate entries of the source, which are not always exact repeats. Equal entries are not always repeated. Results filed as inconclusive are left out. The source made the active and inactive calls. Calls come from the whole dose curve; as a rule, active = well fitted curve in the direction sought with a large enough effect; inconclusive = small, poorly fitted or top-dose-only effect, or another doubt; inactive = no such curve, though single readings can be large or run the other way.
% is set by controls: 0 for no effect and ±100 for the full control effect.

This experiment is described as follows: qHTS Assay for Identifying Gametocytocidal Compounds (AID 743244).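 Note: actives lower the fluorescent signal which means gametocytes are killed.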 The note with it: P. falciparum 3D7 stage III-V gametocytes, alamarBlue, 72 h; max response: stronger effect = lower value. Put shortly:
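In this qHTS viability screen, late-stage 3D7 gametocytes are incubated with compound for 72 h, then with alamarBlue for 24 h; reduced resorufin fluorescence marks killing.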
In general terms: In qHTS, concentration-response curves come from the screen itself.
Regarding `CCc1ncnc2cc(OC)c(OC)cc12`, the max response is -4.33% (inactive).
The result for `NCC(O)CC(=O)O` (stereo not drawn) reads 10.8% (inactive); that for `O=S(=O)(O)CCCS(=O)(=O)O`, 2.64% (inactive); that for `OCCN1CCN(CC/C=C2/c3ccccc3Sc3ccc(Cl)cc32)CC1`, -5.02% (inactive).
The same measure for `CN1C(=O)OC(C)(C)C1=O`: 8.47% (inactive).
With `O=C(O)[C@H]1CN(C/C=C/P(=O)(O)O)CCN1`, the max response is 12.3% (inactive).
The result for `Cc1cccc(C)c1NC(=O)NC1=CCCN1C` reads -1.59% (inactive); that for `O=S(=O)(O)CC(S)CS` (stereo not drawn), 3.76% (inactive).
The result for `CO/N=C(\C(=O)N[C@@H]1C(=O)N2C(C(=O)[O-])=C(C[n+]3cccc4c3CCC4)CS[C@H]12)c1csc(N)n1` reads 15.5% (inactive); that for `C=CC(=O)O`, -1.82% (inactive).
Consider `O=C1/C(=C\c2cccs2)CCC/C1=C\c1cccs1`, for which the max response was 5.47% (inactive).
The result for `CNCC(O)c1ccc(OC(=O)C(C)(C)C)c(OC(=O)C(C)(C)C)c1` (stereo not drawn) reads -11.6% (inactive); that for `O=C(c1cc2ccccc2o1)N1CCN(Cc2ccccc2)CC1`, 7.29% (inactive).
The result for `FC(F)(F)C(F)(F)C(F)(F)C(F)(F)C(F)(F)C(F)(F)F` reads 13.2% (inactive); that for `FC(F)(F)COCC(F)(F)F`, 3.82% (inactive); that for `Cc1ncc(C[n+]2csc(CCOP(=O)(O)OP(=O)(O)O)c2C)c(N)n1`, 0.908% (inactive).
The result for `O=C(O)CCC/C=C\C[C@@H]1[C@@H](/C=C/[C@@H](O)COc2cccc(C(F)(F)F)c2)[C@H](O)C[C@@H]1O` reads 7.42% (inactive); that for `CCCCC[C@H](O)/C=C/[C@H]1[C@H](O)CC(=O)[C@@H]1C/C=C\CCCC(=O)O`, 5.55% (inactive).
As to `CC1CC(O)CC(C)(C)C1` (stereo not drawn), the max response was -5.15% (inactive).
The same measure for `CN[C@H](CC(C)C)C(=O)N[C@H]1C(=O)N[C@@H](CC(N)=O)C(=O)N[C@H]2C(=O)N[C@H]3C(=O)N[C@H](C(=O)N[C@@H](C(=O)O)c4cc(O)cc(O)c4-c4cc3ccc4O)[C@H](O)c3ccc(c(Cl)c3)Oc3cc2cc(c3O[C@@H]2O[C@H](CO)[C@@H](O)[C@H](O)[C@H]2O[C@H]2C[C@](C)(N)C(O)[C@H](C)O2)Oc2ccc(cc2Cl)[C@H]1O` (stereo partly drawn): 3.65% (inactive) and -0.964% (inactive).
For `CCC(Oc1ccccc1)C(=O)N[C@@H]1C(=O)N2[C@@H]1SC(C)(C)[C@@H]2C(=O)O` (stereo partly drawn), the max response is 14.1% (inactive).
The same measure for `OC1OC[C@@H](O)[C@H](O)[C@@H]1O` (stereo partly drawn): 7.58% (inactive); for `CO/N=C(\C(=O)N[C@@H]1C(=O)N2C(C(=O)O)=C(CSC(=O)c3ccco3)CS[C@H]12)c1csc(N)n1`: -2.3% (inactive); for `O=C1[O][Bi][O]c2ccccc21`: 14.5% (inactive).
As to `COc1cc(S(C)=O)ccc1-c1nc2ncccc2[nH]1` (stereo not drawn), the max response was 11.9% (inactive).
The result for `COc1ccc2nc(NC(=O)Nc3ccccc3)sc2c1` reads -0.997% (inactive).
The result for `O=C1c2ccccc2C(=O)c2c1ccc(O)c2O` reads 2.07% (inactive).
For `CNC(=O)[C@H](Cc1c[nH]c2ccccc12)NC(=O)[C@@H](CC(=O)NO)CC(C)C`, the max response was -3.58% (inactive).
The result for `C[C@@](Cc1ccc(O)c(O)c1)(NN)C(=O)O` reads -3.47% (inactive); that for `CC(C)(CO)[C@@H](O)C(=O)NCCCC(=O)O`, -4.37% (inactive); that for `CC1(O)CCC(C(C)(C)O)CC1` (stereo not drawn), 5.51% (inactive).
As for `CCN(CC)C(=O)[C@]1(c2ccccc2)C[C@@H]1CN`, the max response was -1.74% (inactive).
The result for `O=C(OC[C@H]1O[C@](O)(COC(=O)c2cccnc2)[C@@H](OC(=O)c2cccnc2)[C@@H]1OC(=O)c1cccnc1)c1cccnc1` reads -9.26% (inactive); that for `C=C[C@]1(C)C[C@@H](OC(=O)CSCCN(CC)CC)[C@]2(C)[C@H](C)CC[C@]3(CCC(=O)[C@H]32)[C@@H](C)[C@@H]1O`, -4.45% (inactive).
The same measure for `Cc1c(Cl)cccc1Nc1ncccc1C(=O)O`: -5.77% (inactive); for `CCCCCCCCCCCCCCCCCC[N+](C)(C)CCC[Si](OC)(OC)OC`: -8.48% (inactive); for `OCC1(CO)COC(C(Cl)(Cl)Cl)OC1`: 24.4% (inactive).
The same measure for `CNC(=O)c1c(I)c(C(=O)NCC(=O)Nc2c(I)c(C(=O)O)c(I)c(C(=O)NCCO)c2I)c(I)c(N(C)C(C)=O)c1I`: 1.95% (inactive).

Source of the values: PubChem BioAssay (NCATS).
